From PubChem BioAssay (NCI) come the findings set out here.

This is part of a sample that, as a whole, favours compounds with a hit. Of some 83,000 tested, about 20% had one in any assay.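 Testing used 96-well plates and a 48-hour single-concentration exposure. Example: -40 means 40% of the starting cells died.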 A number with no mark means an inactive call. The source made the active and inactive calls. The calls were made as follows: active = growth percent below 10; inactive = the rest.

The assay has as its system MDA-MB-468 breast. Kind of assay: NCI-60 one-dose screen, 48 h (100 = growth as untreated, 0 = no growth, -100 = all killed). As to conditions: 10 µM unless noted.
In the case of `O=C(Nc1ncc(Cc2ccc(Cl)c(C(F)(F)F)c2)s1)c1ccc2nnsc2c1`, the growth is 26.3%.
For the compound `O=C(Nc1cccc(Cl)c1)Nc1nc2ccc(-c3cccc4ccccc34)cc2s1`, the growth was 37.6%.
The result for `CS(=O)(=O)c1cccc(-c2c(-c3cccc(OS(N)(=O)=O)c3)nc3sccn23)c1` reads 104%; that for `O=C1C(Cl)=C(NCCCN2CCOCC2)C(=O)c2ccccc21`, 64.7%.
The result for `CN(C)CCCSc1ccccc1NC1=C(Cl)C(=O)C(Nc2ccccc2SCCCN(C)C)=C(Cl)C1=O` reads -61.4% (active); that for `NC(=O)Cc1nc(O)cc(=O)[nH]1`, 111%; that for `S=C(NCc1ccccc1)N1CCC(CCCC2CCN(C(=S)NCc3ccccc3)CC2)CC1`, 69.1%.
With `O=C(Nc1ccccc1)Nc1nc2ccc([N+](=O)[O-])cc2[nH]1` the figure was 22.1%; with `O=C(O)CCCCCCCCCCCCCCC(=O)O`, 95.6%.
As for `CCN1CCN(c2nc(NNC(=O)c3ccccc3)nc(N3CCN(C(c4ccccc4)c4ccccc4)CC3)n2)CC1`, the growth is 7.71% (active).
With `O=C(O)c1ccc(-c2nn(-c3ccc(C(=O)O)cc3)cc2/C=N/Nc2c(F)c(F)cc(F)c2F)cc1` the figure was 117%; with `CCCCCN1C=C/C(=C\C(=O)N(C)c2ccccc2Br)c2ccccc21`, 71.2%; with `C=C(CBr)[C@@H]1CC[C@]2(C(=O)O)CC[C@]3(C)[C@H](CC[C@@H]4[C@@]5(C)CCC(=O)C(C)(C)[C@@H]5CC[C@]43C)[C@@H]12`, 40.3%.
With `Cc1cc(C)c(C#N)c(SCC(=O)c2sc3c(C#N)c(C)cc(C)[n+]3c2[O-])n1` the figure was 4.32% (active).
